The entries come from a sample that favours hits as a whole.
Pf Dd2 growth: qHTS Primary assay for Inhibitors of Plasmodium falciparum Dd2 growth in vitro; 4.3% of 120,000 active; P. falciparum Dd2 growth, SYBR Green, 72 h; AID 1347417, 2020; Potency, µM (top dose mostly 28.9 µM), inactives show at the top dose activity, negative = inhibition, actives largely listed as inhibitors; active means well fitted inhibition curve with a large enough effect;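 further: plate controls were DMSO vehicle for no effect and reference drug for full effect; nearly all actives have a fitted effect of over 65% in size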
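Readout: SYBR Green fluorescence, 485 nm excitation, 535 nm emission, after ~16 h lysis at 37C. Before that, Dd2-infected red cells (2.5% hematocrit) grew 72 h with compound, 29 uM top final concentration.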
Numbers without * were called inactive; i = inactive; ! = a repeat was not active; [ ] = another dose, or the depositor's remark. Potency means the concentration at half of the fitted maximal effect.

SMILES	Pf Dd2 growth
COC(=O)[C@@H]1Cc2c([nH]c3ccccc23)[C@H]2C[C@H](NC[C@H]3CCCO3)C[C@@H](c3ccccc3F)N21	-14%
Cc1ccc(C)c(N2CCN(C(=O)C(CC(C)C)NS(=O)(=O)c3ccc4nc(C)sc4c3)CC2)c1 (stereo not given)	7.9µM*
O=C(c1cccc(F)c1)N1CCC(n2cc(-c3nc(-c4ccccc4)no3)nn2)CC1	-2%
COc1cc(N2CCC(CO)(Cc3ccccc3C(F)(F)F)CC2)ncn1	-17%
Cc1ccccc1Oc1ncccc1CNCc1cccc(O)c1	13µM*
Cc1cc(Cl)ccc1NC(=O)N1C[C@@H](F)C[C@H]1C(=O)N1CCc2ccccc2C1	-16%
COCCn1ncc(N2CCC(NC(=O)COc3ccc(F)cc3)CC2)cc1=O	i
Cc1ccccc1NC(=O)c1ccc2c(c1)N(C)C1CCCN1C2=O (stereo not given)	i
Cn1cc(CNC(=O)C[C@@H]2C[C@H]3O[C@H](CNC(=O)NC4CCCCC4)[C@@H](O)[C@H]3O2)cn1	i
CN1CCC(N2CC3(C2)C(=O)N(C)C(=O)[C@@H]2C[C@@H](O)CN23)CC1	15%[44.1 µM]
CC(=O)NCc1ccc(-c2cc(NC3CCCC3)nc3[nH]ccc23)nc1	-24%
O=C(Cc1ccsc1)N1CCc2n[nH]c(=O)n2CC1	60%
C=CCOc1cccc(-c2nnc(CCC(=O)NC(C)c3ccccc3)c(=O)[nH]2)c1 (stereo not given)	i
CC1=Nc2cc(C(=O)NC(C)C)ccc2Sc2ccc(C)cc21	11µM*
COc1ccc(CN2CCC(C3CCN(S(C)(=O)=O)CC3)C2)cc1C (stereo not given)	i
C#CCNC(=O)C1=NOC2CN(S(C)(=O)=O)CC12 (stereo not given)	9%[44.1 µM]
O=C(CC1CCCC1)N1CC(c2nnc(-c3ccncc3)o2)C2(CCOCC2)C1 (stereo not given)	0%
CN1CC(c2ccccc2)CC2(CCN(C(=O)c3ccccc3)CC2)C1 (stereo not given)	i
O=C1Nc2cc(Cl)ccc2C(=O)N2CCN(C(=O)c3ccccc3)C[C@H]12	-20%[44.1 µM]
COc1ccccc1CC(=O)N1CCC2(CC1)N=C(c1ccc(Cl)cc1)NO2	-35%
Cc1ccc(NC(=O)c2ccc3c(c2)N(C)C2CCCCN2C3=O)cc1C (stereo not given)	i
O=C1NCCCCCN(S(=O)(=O)c2cccs2)[C@H]2CCCC[C@@H]12	-10%
COCCOc1cc(C)c2c(c1C)C[C@H](C(C)C(=O)N1CCOCC1)CC2 (stereo not given in full)	-3%[44.1 µM]
O=C(O)CCC(=O)N1Cc2ccccc2CC2(CCCN2Cc2ccccc2)C1 (stereo not given)	-14%
CCOc1ccccc1CNC(=O)c1cc2cn(C3CCCC3)cc2s1	13µM*
SMILES	Pf Dd2 growth
Cc1ccc(CN2C(=O)C3(CCOCC3)CC2c2nnnn2C(C)(C)C)cc1 (stereo not given)	38%
CNC(=O)N1CCC(C2CCN(C(=O)c3cnn(C)c3)C2)CC1 (stereo not given)	-2%
CCCN1C(=O)CC[C@H]2CN(c3cc(OC)nc(N)n3)CC[C@H]21	-18%
O=C(c1ccc(F)cc1)N1CCC(Oc2cccnc2)C1 (stereo not given)	12%
COCC(=O)NC[C@H]1C[C@@H]2CCN1C[C@@H]2c1cc(-c2ccccc2OC)nc(C)n1	i
COc1ccc(CN2CCC3(CC2)NC(=O)c2ccccc2O3)cc1	13µM*
O=C(Cc1c[nH]c2ncc(-c3ccsc3)cc12)N1CCOCC1	23%[44.1 µM]
COc1ccc(NC(=O)N2CCN(Cc3nc4ccc(C)cc4o3)CC2)cc1OC	30%
FC(F)(F)Oc1ccc(Nc2cnc3ccc(N4CCOCC4)nn23)cc1	11µM*
CN(CC1CCOCC1)C(=O)c1ccc(F)c(F)c1	-13%
O=C(NCc1cccs1)c1cc2c(s1)CCN(C(=O)c1ccc(F)cc1)C2	i
CCC(=O)N1Cc2ccccc2CC2(CCN(Cc3ccncc3)C2)C1 (stereo not given)	-24%
CCn1ccc2sc(C)c(C(=O)NCc3cccc(Cl)c3)c2c1=O	-20%
Cn1ccc2c(C(=O)NCc3cccnc3)nc(-c3ccc(CO)cc3)cc21	-23%[44.1 µM]
CN(C(=O)c1c(F)cccc1Cl)C1CCc2nn(C)c(=O)n2CC1 (stereo not given)	33%
COc1cccc(-c2ccc(CN3CCCC(c4nc5ccc(C)cc5c(=O)[nH]4)C3)cc2)c1 (stereo not given)	7.9µM*!
CSc1cccc(NC(=O)Cn2c(Nc3cc(C)cc(C)c3)nc(C)cc2=O)c1	-10%
Cc1ccc(C(=O)NC[C@H]2C[C@@H]3CCN2C[C@@H]3c2cc(-c3ccc(F)cc3)nn2C)cc1	i
O=C(O)[C@@H]1CN(C(=O)c2ccc(=O)[nH]c2)C[C@H]1c1ccc2c(c1)OCO2	4%
O=C1NC2(CCCN(Cc3ccsc3)C2)COc2ccccc21 (stereo not given)	0%[44.1 µM]
O=C(Cc1ccccc1)N1CCC(Cc2nc(-c3cccnc3)n[nH]2)C1 (stereo not given)	i
O=C(NCCc1ccccc1)N1CCCC(c2nc(CCOc3ccc(F)cc3)no2)C1 (stereo not given)	i
CCOc1ccc(C(=O)Nc2ccc(S(=O)(=O)Nc3nc(C)cc(C)n3)cc2)cc1OC	9%
O=C(c1cc2ccccc2[nH]1)N1CC2CC(C1)[C@@H]1CCCC(=O)N1C2 (stereo not given in full)	-10%
Cc1ccccc1N(C)C1CN(Cc2cccnc2)C1	13µM*
SMILES	Pf Dd2 growth
O=C1[C@H]2CN(Cc3ccc(F)cc3Cl)C[C@H]2C(=O)N1Cc1ccc2c(c1)OCO2	-2%
COc1ccc(-c2c(C)c3cc(OC(=O)N4CCOCC4)ccc3oc2=O)cc1OC	i
Cc1nc(-c2ccc(C(F)(F)F)cc2)cc([C@H]2CN3CC[C@H]2C[C@@H]3CNS(C)(=O)=O)n1	i
CC1(C)NC(=O)N(CCC(=O)N2CCc3c(nc4cc(-c5ccccc5)[nH]n4c3=O)C2)C1=O	22%[5.79 µM]
Cc1ccc(-n2c(SCC(=O)NCc3ccc(F)cc3)nc3c([nH]c4ccccc43)c2=O)cc1	i
O=C1NC(=NC2CCCCC2)C2(CCCN(Cc3ccc(F)cc3)C2)N1c1cc(F)cc(F)c1 (stereo not given)	7.9µM*
Cc1ccc(-c2cc(-c3cccnc3)c3cncn3c2)cn1	i
O=C1CC2(CCN([S+](=O)([O-])c3cccc(C(F)(F)F)c3)CC2)Oc2ccccc2N1	i
C=Cc1cccc(CN2CCCC3(CCNC3)C2)c1 (stereo not given)	10µM*
COc1ccc(CCC(=O)N2CCC[C@H]2c2nc(-c3ccc(OC)c(OC)c3)no2)cc1	i
O=C(NCCc1ccccc1)C1c2ccccc2C(=O)N(Cc2ccccc2)C12CCCC2 (stereo not given)	i
CC(C)CCN1CCOc2cc(C(=O)Nc3ccccc3)ccc2C1	-14%[44.1 µM]
COc1ccc(C(=O)Nc2ccc([C@H]3OCC(=O)N(Cc4cccnc4)[C@@H]3CO)cc2)cc1	i
COc1cccc(N2CCN(C(=O)C3CCCN(Cc4cccnc4)CCC(=O)NCC3)CC2)c1 (stereo not given)	4µM*
CCC(CC)c1cc([C@H]2CN3CC[C@H]2C[C@@H]3CNC(C)=O)nc(-c2ccncc2)n1	2µM*
CCC1(N2CCN(C(=O)COc3cccc(Cl)c3)CC2)CCN(C(=O)NC)C1 (stereo not given)	10µM*
CCCNc1cc(N2CCC(CCC(=O)NCC3CC3)CC2)ncn1	i
Cc1nc(C)c(CC(=O)N(Cc2ccccc2)Cc2scnc2C)s1	1%
Cc1nc2n(c1C(=O)N(C)c1ccccc1)CCC(Nc1ccc(F)cc1)C2 (stereo not given)	-22%[44.1 µM]
COc1cccc(C2CCN(Cc3cn(-c4ccccc4)nn3)C2)c1OC (stereo not given)	13µM*
CN[C@H](C(=O)N[C@H]1C[C@@](O)(C(=O)N[C@H](CC(C)C)C(N)=O)C[C@@H](O)[C@@H]1O)C(C)C	17%[44.1 µM]
CCC1=Nc2cc(C(=O)NC(C)c3ccccc3)ccc2Sc2ccc(Cl)cc21 (stereo not given)	8.9µM*
CC(=O)NC[C@H]1C[C@@H]2CCN1C[C@@H]2c1cc(-c2ccc(F)cc2)nc(C)n1	i

Screens deposited in PubChem by National Center for Advancing Translational Sciences (NCATS).
